# Measurements as given in the supplement of paper PMC8728848.
# Shown is part of a subset that was picked to be rich in the strongest signals.
# How the values were obtained:
# Assay in all cases: glycan array binding signal (z-score within array); higher = stronger binding
# Details in all cases: glycan notation: IUPAC condensed, linker removed
# [1] = biological target: GalNAc(a1-3)GalNAc(b1-3)Gal(a1-4)Gal(b1-4)GlcNAc
# Outline: (§1)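 The binding signal is a Z-score computed within each array. Data were drawn from 3228 arrays in the Consortium for Functional Glycomics database, restricted to those with a known protein sequence. Scores were averaged over arrays of the same protein sequence at different concentrations or buffers, and over linkers, and negative values can be taken as non-binding.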
# GlcA(b1-3)GlcNAc = biological target: GlcA(b1-3)GlcNAc
# Outline: as §1
# [2] = biological target: GlcNAc(a1-4)Gal(b1-3)GlcNAc
# Outline: as §1
# [3] = biological target: GlcNAc(a1-4)Gal(b1-4)GalNAc
# Outline: as §1
# Kdn(a2-3)Gal(b1-4)GlcNAc = biological target: Kdn(a2-3)Gal(b1-4)GlcNAc
# Outline: as §1
# [4] = biological target: Man(a1-2)Man(a1-6)[Man(a1-3)]Man(a1-6)[Man(a1-2)Man(a1-2)Man(a1-3)]Man(b1-4)GlcNAc(b1-4)GlcNAc
# Outline: as §1
# [5] = biological target: Neu5Ac(a2-3)Gal(b1-3)GalNAc
# Outline: as §1
# [6] = biological target: Neu5Ac(a2-3)Gal(b1-3)GalNAc(b1-4)[Neu5Ac(a2-8)Neu5Ac(a2-3)]Gal(b1-4)Glc
# Outline: as §1
# [7] = biological target: Neu5Ac(a2-6)Gal(b1-3)GlcNAc(b1-3)[Gal(b1-4)GlcNAc(b1-6)]Gal(b1-4)Glc
# Outline: as §1
# Neu5Ac(a2-6)GalNAc = biological target: Neu5Ac(a2-6)GalNAc
# Outline: as §1
# [8] = biological target: Neu5Ac(b2-6)Gal(b1-4)GlcNAc
# Outline: as §1
binder,measurement,setting,value
"AFL (Aspergillus fumigatus), Q4WW81 (protein) STPGAQQVLFRTGIAAVNLTNHLRVYFQDVYGSIRESLYEGSWANGTEKNVIGNAKLGSPVAATSKELKHIRVYTLTEGNTLQEFAYDSGTGWYNGGLGGAKFQVAPYSRIAAVFLAGTDALQLRIYAQKPDNTIQEYMWNGDGWKEGTNLGGALPGTGIGATSFRYTDYNGPSIRIWFQTDDLKLVQRAYDPHKGWYPDLVTIFDRAPPRTAIAATSFGAGNSSIYMRIYFVNSDNTIWQVCWDHGKGYHDKGTITPVIQGSEVAIISWGSFANNGPDLRLYFQNGTYISAVSEWVWNRAHGSQLGRSALPPA",glycan array binding signal (z-score),[1],-0.377
same,glycan array binding signal (z-score),GlcA(b1-3)GlcNAc,-0.361
same,glycan array binding signal (z-score),[2],-0.377
same,glycan array binding signal (z-score),[3],-0.384
same,glycan array binding signal (z-score),Kdn(a2-3)Gal(b1-4)GlcNAc,-0.381
same,glycan array binding signal (z-score),[4],-0.376
same,glycan array binding signal (z-score),[5],-0.385
same,glycan array binding signal (z-score),[6],-0.382
same,glycan array binding signal (z-score),[7],-0.383
same,glycan array binding signal (z-score),Neu5Ac(a2-6)GalNAc,-0.383
same,glycan array binding signal (z-score),[8],-0.388
